# An excerpt weighted towards active compounds, which were near 5.8% of everything screened.
# MCF10A rereplic: A quantitative high throughput screen for small molecules that induce DNA re-replication in MCF 10a normal breast cells | MCF 10A DNA re-replication, Hoechst nuclear intensity, 48 h | Potency, µM (doses to about 46.1 µM), inactives show at the highest dose activity, positive = re-replication, hits mostly activators | hit rate 2.9% among 350,000; also: % of control where 0% means no effect; nearly all actives have a fitted effect of over 50% in size
# 12-LOX inh: Primary qHTS assay for inhibitors of human arachidonate 12S-lipoxygenase (ALOX12): Round 2 | Polyunsaturated fatty acid lipoxygenase ALOX12 (Homo sapiens), P18054 | purified 12hLO, xylenol orange hydroperoxide absorbance | Potency, µM (highest dose often 108 µM), without a hit: at the highest dose activity change, negative = inhibition, actives largely listed as inhibitors | hit rate 1.1% among 580,000; also: % is scaled to controls: 0 for no effect and ±100 for the full control effect
# Target sequence (P18054 whole entry, looked up): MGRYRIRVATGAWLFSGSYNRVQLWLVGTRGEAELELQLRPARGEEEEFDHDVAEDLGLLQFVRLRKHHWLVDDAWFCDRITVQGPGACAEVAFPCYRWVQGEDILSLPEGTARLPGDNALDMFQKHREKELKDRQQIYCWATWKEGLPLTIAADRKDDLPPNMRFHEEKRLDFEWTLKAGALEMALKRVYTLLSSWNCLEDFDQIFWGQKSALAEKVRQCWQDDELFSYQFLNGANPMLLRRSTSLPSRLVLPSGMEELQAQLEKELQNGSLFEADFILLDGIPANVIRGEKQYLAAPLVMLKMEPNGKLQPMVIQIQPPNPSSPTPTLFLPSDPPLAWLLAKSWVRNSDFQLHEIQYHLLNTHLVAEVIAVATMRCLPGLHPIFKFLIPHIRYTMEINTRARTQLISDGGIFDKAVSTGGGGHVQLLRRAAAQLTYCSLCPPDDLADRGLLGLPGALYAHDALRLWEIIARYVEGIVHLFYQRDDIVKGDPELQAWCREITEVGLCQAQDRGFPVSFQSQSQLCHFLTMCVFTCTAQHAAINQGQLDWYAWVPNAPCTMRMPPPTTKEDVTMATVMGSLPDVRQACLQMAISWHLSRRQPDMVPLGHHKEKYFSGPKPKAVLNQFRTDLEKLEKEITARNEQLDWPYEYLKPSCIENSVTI
#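 Hydroperoxide product was detected by ferrous iron/xylenol orange as the 573 to 405 nm absorbance ratio. Arachidonic acid at 40 uM (final) was turned over for 30 min at room temperature by 150 nM human 12hLO, pH 7.0 Hepes buffer, after 15 min compound preincubation.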
# KB-V1 cytotox: qHTS assay for MDR1-selective chemotherapeutics: Primary screen using the drug-selected MDR subline cells KB-V1; hit rate 3.4% among 400,000; Potency, µM (top dose mostly 46.1 µM), usual class: cytotoxic; KB-V1 MDR cells viability, CellTiter-Glo, 72 h; also: % is scaled to controls: 0 for no effect and ±100 for the full control effect; nearly all actives have a fitted effect of over 60% in size
#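 Potencies derive from concentration-effect curves fitted to normalized luminescence (CellTiter-Glo) of KB-V1 cells treated for 72 h at 37 degrees C in phenol-red-free DMEM containing 10% FBS.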
# SW480 rereplic: A quantitative high throughput screen for small molecules that induce DNA re-replication in SW480 colon adenocarcinoma cells | AID 624297, 2012 | Potency, µM (highest dose often 46.1 µM), inactives show at the highest dose re-replication activation, usual class: activators | hit rate 1.8% among 340,000 | SW480 DNA re-replication, Hoechst DNA content imaging, 48 h; also: % of control where 0% means no effect; nearly all actives have a fitted effect of over 55% in size
#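 First, 250 cells per well were seeded. Next, compound or vehicle (23 nL) was pinned in, plates sat 48 hr at 37 C. Finally Hoechst was added for 40 min before fluorescence scanning.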
# KB-3-1 tox: qHTS assay for MDR1-selective chemotherapeutics: Primary screen using the parental adenocarcinoma cell KB-3-1; hit rate 1.4% among 400,000; AID 1347075, 2019; KB-3-1 viability, CellTiter-Glo ATP luminescence, 72 h; Potency, µM (doses to about 46.1 µM), most hits filed as cytotoxic; also: % is scaled to controls: 0 for no effect and ±100 for the full control effect; nearly all actives have a fitted effect of over 60% in size
#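 Viability of parental KB-3-1 cells, measured by CellTiter-Glo luminescence, followed a 72 h incubation at 37 °C with pinned compounds in phenol-red-free DMEM containing 10% FBS.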
# PINK1 expr mod: A Quantitative High throughput Screen to Identify Chemical Modulators of PINK1 Expression. PINK1 immunofluorescence, high-content cytometry, 24 h. Potency, µM (doses to about 76.6 µM), for the others: at the top dose activation (PINK1 increase), most hits filed as activators. hit rate 0.2% among 410,000. AID 624263, 2012; active = well fitted activation curve with a large enough effect; inconclusive = small, poorly fitted or top-dose-only effect; cell line not stated here; also: % of control where 0% means no effect; nearly all actives have a fitted effect of over 65% in size
#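 Measures PINK1 amount and localization on or inside mitochondria by immunofluorescence. Stable cells get compounds at 5 concentrations for 24 hours before fixation and staining; CCCP controls included.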
# Numbers without * were called inactive; i = inactive; ? = inconclusive; . = not tested or not shown; [ ] = remark or other dose. Unless noted, calls follow the shape of the dose curve; as a rule, active = well fitted curve in the direction sought with a large enough effect; inconclusive = small, poorly fitted or top-dose-only effect, or another doubt; inactive = no such curve, though single readings can be large; an effect the other way counts as inactive or inconclusive. Potency is read from the fitted curve at half-maximal effect.
SMILES,MCF10A rereplic,12-LOX inh,KB-V1 cytotox,SW480 rereplic,KB-3-1 tox,PINK1 expr mod
CCOc1ccc(S(=O)(=O)N2CCN(C(=O)c3ccc(Cl)c(S(=O)(=O)N4CCOCC4)c3)CC2)cc1,-4%,-26%,i,-12%,i,0%
Cc1nn(CC(=O)NC2CC2)c(C)c1S(=O)(=O)N(C)C,.,-4%,i,.,i,0%
O=C(Cc1cccc(C(F)(F)F)c1)NCc1cccc(Cl)c1,?,?,i,?,i,0%
OCCN1CCN(CC(O)COc2ccc(Cl)cc2)CC1 (centres undefined),?,?,i,3%,i,-1%
O=C1c2cccc3c([N+](=O)[O-])ccc(c23)C(=O)N1c1ccc(Cl)cn1,?,-35%,i,4.1µM*,i,-1%[38.3 µM]
Cc1ccc(-c2nc3cnccn3c2Nc2ccccc2)o1,23µM*,?,?,?,i,3%
Cc1ccc(SC(C)C(=O)NC2CCCCC2)cc1 (centres undefined),.,-1%,.,.,.,.
Cc1ccc(C(C(=O)NCc2ccco2)N(C(=O)CNC(=O)c2cccs2)c2c(C)cccc2C)cc1 (centres undefined),18µM*,?,i,?,i,?
c1ccc(CN2CCC[C@H]2c2nc(-c3ccnc(N4CCOCC4)c3)no2)cc1,.,34%[176 µM],.,.,.,.
NS(=O)(=O)c1ccc(O)cc1,.,28%,.,.,.,.
COc1ccc(CCn2c(=N)c(S(=O)(=O)c3ccccc3)cc3c(=O)n4ccccc4nc32)cc1,3.7µM*,1%,i,6%,i,1%
O=S(=O)(/C(=C/c1ccc2ccccc2c1)c1nc2ccccc2[nH]1)c1ccccc1,.,2%,.,.,.,.
CC(C)(C)n1nc(-c2ccc(Cl)cc2)c2c(N)ncnc21,?,10%,21µM*,0%[9.22 µM],?,-1%
CNC(=O)c1cc2cc(-c3c(C)noc3C)nc(-c3ccccc3C)c2o1,.,23%[176 µM],.,.,.,.
CC(NC(=O)c1cc(-c2ccncc2)cn1C)c1ccc(F)cc1 (centres undefined),.,30%,.,.,.,.
O=C(Cc1ccccc1)Nc1sc2c(c1C(=O)Nc1ccccc1)CCCCC2,.,?,i,.,i,4%
COc1cccc(C(=O)N2C(C(=O)NCc3ccccc3)COC23CCN(C(=O)CC(C)C)CC3)c1 (centres undefined),.,48%,.,.,.,.
COCCCNC(=O)c1c(N)n(-c2ccc3c(c2)OCO3)c2nc3ccccc3nc12,10µM*,?,i,6.5µM*,i,9%
CCC(=O)N1N=C(c2cccc(NS(C)(=O)=O)c2)CC1c1cccs1 (centres undefined),1%,?,18µM*,-87%,i,0%
Cc1ccc(CN(CC(=O)N/N=C/c2ccccc2[N+](=O)[O-])S(=O)(=O)c2ccc(C)cc2)cc1,5%,0%,i,18%,i,0%
CCOC(=O)c1ccc(N2N=C(C)/C(=C/C=C/c3ccco3)C2=O)cc1,?,-15%,i,-2%,i,11%
COc1ccccc1C(=O)Nc1ccccc1SC(=O)c1ccccc1OC,21µM*,4%,i,?,?,-2%
COc1ccc(C(NC(=O)CC(C)(C)C)c2ccccc2)cc1 (centres undefined),.,36%,.,.,.,.
O=C(c1cc(-c2cccc(Cl)c2)nc2ccccc12)N1CCN(c2ccccn2)CC1,?,0%,?,?,i,3%
COc1ccc(NC(=O)C2CCCN(C(=O)NC3CCCCC3)C2)cc1OC (centres undefined),2%,-15%,15µM*,1%,i,0%
SMILES,MCF10A rereplic,12-LOX inh,KB-V1 cytotox,SW480 rereplic,KB-3-1 tox,PINK1 expr mod
COc1ccc(Nc2nc3ccccc3c3nnc(C)n23)cc1Cl,.,3.2µM*,i,.,i,-2%
O=C(O)CNc1nc(-c2ccccc2)nc2c1oc1ccccc12,7%,-1%,?,1%,i,-1%
CCC(=O)N1CCc2cc(S(=O)(=O)CCC(=O)NCc3ccco3)ccc21,8.2µM*,14%,i,?,?,7%
Cc1[nH]c2ccccc2c1C(=O)c1cc(Cc2ccccc2)sc1N,.,?,18µM*,.,21µM*,.
CC1CCCN(c2nnc(NC(=O)Nc3ccc4c(c3)OCCO4)s2)C1 (centres undefined),.,-11%,.,.,.,.
CCn1cnc2c1c(=O)n(Cc1cccc(Br)c1)c(=O)n2Cc1ccccc1,13%,-20%,18µM*,3%,?,4%
CN(Cc1nc2ccccc2c(=O)[nH]1)C(=O)c1cccc(S(=O)(=O)N2CCc3ccccc32)c1,?,199%,16µM*,3%,i,0%
COc1ccc2c(c1)CC/C(=C\C=C\c1ccccc1OC)C2=O,?,-23%,i,12%,i,0%
N#C/C(=C\c1cn(Cc2cccc(F)c2)c2ccccc12)C(=O)NCc1ccco1,13µM*,11%,i,.,i,8%
O=C(O)/C(=C\c1c(C(=O)O)[nH]c2cc(Cl)cc(Cl)c12)c1ccccc1,-38%,35µM*,i,?,i,0%
CCOc1ccc(C(=O)OCC(=O)N(Cc2ccccc2)Cc2ccccc2)cc1OC,-1%,13%,23µM*,-3%,i,1%
Cc1ccc(-c2ncc(C(=O)NCCN(C)C3CCCCC3)c(-c3ccncc3)n2)cc1,.,-1%,.,.,.,.
Cc1cccc(C(=O)Nc2ccc(C(=O)/C=C/c3ccncc3)cc2)c1,?,?,i,?,?,-2%
COc1ccc(CN2CCC(C)CC2)cc1,.,-55%,.,.,.,.
Cc1cc(CN2CCN(CC(=O)Nc3cc(C(F)(F)F)ccc3-n3cncn3)CC2)no1,-3%,-4%,23µM*,-10%,i,11%

# Bioassay records: PubChem, National Center for Advancing Translational Sciences (NCATS)
